Source: PubChem BioAssay (Tox21)
Records with an inconclusive call do not appear. Active and inactive are the calls of the source. Calls follow the shape of the dose curve; as a rule, active = well fitted curve in the direction sought with a large enough effect in the repeat runs; inconclusive = weak or mixed curves; inactive = no such curve, though single readings can be large; an effect the other way counts as inactive or inconclusive.

Experiments:
[1] = A CellTox Green Cytotoxicity Assay to monitor cytotoxicity in HEK293 cells - 40 hour (AID 1224871); also: nearly all actives have a fitted effect of over 45% in size
In short: (§1)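 Fluorescence from a DNA-binding dye excluded by viable cells was measured repeatedly in the same HEK293 wells (600 cells/well) during continuous compound exposure at 37 C. Each assay gives one read point: 0, 8, 16, 24, 32 or 40 h.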

[2] = qHTS RealTime-Glo MT Cell Viability Assay in HEK293 cells - 16 hour (AID 1224872); also: top concentration of the series differs between compounds; nearly all actives have a fitted effect of over 50% in size
In short: (§2)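 Nonlytic real-time viability readout: viable cells convert prosubstrate to NanoLuc substrate, giving luminescence proportional to live cell number. HEK293, 600 cells/well, compound added after 5 h, continuous culture at 37 C.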

[3] = qHTS RealTime-Glo MT Cell Viability Assay in HepG2 cells - 8 hour (AID 1224873); also: nearly all actives have a fitted effect of over 55% in size
In short: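 Real-time viability: cells seeded at 600 per well together with NanoLuc and cell-permeant prosubstrate, compounds added after 5 h incubation. Luminescence tracked at 0, 8, 16, 24, 32 and 40 h of exposure.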

[4] = qHTS RealTime-Glo MT Cell Viability Assay in HEK293 cells - 40 hour (AID 1224874); settings: RealTime-Glo luminescence; max response: stronger effect = lower value; also: nearly all actives have a fitted effect of over 50% in size
In short: (§3)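 Luminescence, which tracks viable cell number through reduction of the prosubstrate to a NanoLuc substrate, was read over continuous 37 C culture. Cells (600/well) were premixed with reagent and rested 5 h before 23 nL of compound in DMSO was pinned.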

[5] = A CellTox Green Cytotoxicity Assay to monitor cytotoxicity in HEK293 cells - 24 hour (AID 1224875); also: series mostly up to about 77 µM; nearly all actives have a fitted effect of over 45% in size
In short: as §1

[6] = A CellTox Green Cytotoxicity Assay to monitor cytotoxicity in HepG2 cells - 16 hour (AID 1224876); also: nearly all actives have a fitted effect of over 45% in size
In short: (§4)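 Real-time cytotoxicity: fluorescence of a cell-impermeant cyanine dye binding DNA of dead HepG2 cells, measured repeatedly (0–40 h) during compound exposure at 37 C. Cells seeded 600/well with reagent, dosed after 5 h.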

[7] = qHTS RealTime-Glo MT Cell Viability Assay in HepG2 cells - 32 hour (AID 1224877); also: nearly all actives have a fitted effect of over 55% in size
In short: (§5)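 Luminescence read-out: viable HepG2 cells reduce a prosubstrate to a NanoLuc substrate, giving a signal proportional to live cell number. Reads taken at 0, 8, 16, 24, 32 and 40 h of compound exposure at 37 C.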

[8] = A CellTox Green Cytotoxicity Assay to monitor cytotoxicity in HepG2 cells - 24 hour (AID 1224878); also: nearly all actives have a fitted effect of over 45% in size
In short: as §4

[9] = A CellTox Green Cytotoxicity Assay to monitor cytotoxicity in HepG2 cells - 40 hour (AID 1224879); also: nearly all actives have a fitted effect of over 40% in size
In short: as §4

[10] = qHTS RealTime-Glo MT Cell Viability Assay in HEK293 cells - 0 hour (AID 1224880)
In short: as §3

[11] = A CellTox Green Cytotoxicity Assay to monitor cytotoxicity in HEK293 cells - 32 hour (AID 1224881); also: nearly all actives have a fitted effect of over 40% in size
In short: as §1

[12] = A CellTox Green Cytotoxicity Assay to monitor cytotoxicity in HepG2 cells - 0 hour (AID 1224882); also: nearly all actives have a fitted effect of over 35% in size
In short: as §4

[13] = A CellTox Green Cytotoxicity Assay to monitor cytotoxicity in HepG2 cells - 32 hour (AID 1224883); also: nearly all actives have a fitted effect of over 50% in size
In short: as §4

[14] = A CellTox Green Cytotoxicity Assay to monitor cytotoxicity in HEK293 cells - 8 hour (AID 1224884); also: nearly all actives have a fitted effect of over 35% in size
In short: as §1

[15] = qHTS RealTime-Glo MT Cell Viability Assay in HepG2 cells - 16 hour (AID 1224885); also: nearly all actives have a fitted effect of over 50% in size
In short: as §5

[16] = qHTS RealTime-Glo MT Cell Viability Assay in HEK293 cells - 24 hour (AID 1224886)
In short: as §2

[17] = qHTS RealTime-Glo MT Cell Viability Assay in HEK293 cells - 8 hour (AID 1224887)
In short: as §3

[18] = A CellTox Green Cytotoxicity Assay to monitor cytotoxicity in HEK293 cells - 16 hour (AID 1224888); also: nearly all actives have a fitted effect of over 35% in size
In short: as §1

[19] = qHTS RealTime-Glo MT Cell Viability Assay in HepG2 cells - 0 hour (AID 1224889); also: nearly all actives have a fitted effect of over 50% in size
In short: as §5

[20] = A CellTox Green Cytotoxicity Assay to monitor cytotoxicity in HepG2 cells - 8 hour (AID 1224890); also: nearly all actives have a fitted effect of over 45% in size
In short: as §4
% is scaled to controls: 0 for no effect and ±100 for the full control effect.

Cc1cn([C@@H]2O[C@H](CO)[C@@H](O)[C@@H]2F)c(=O)[nH]c1=O
inactive: Potency [1] | Potency [2] | outcome [3] | max response [4] -1.92% | Potency [5] | Potency [6] | Potency [7] | Potency [8] | Potency [9] | outcome [10] | Potency [11] | Potency [12] | Potency [13] | Potency [14] | outcome [15] | Potency [16] | Potency [17] | Potency [18] | Potency [19] | Potency [20]

CCCCNCCCC
inactive: Potency [1] | Potency [2] | outcome [3] | max response [4] 1.62% | Potency [5] | Potency [6] | Potency [7] | Potency [8] | Potency [9] | outcome [10] | Potency [11] | Potency [12] | Potency [13] | Potency [14] | outcome [15] | Potency [16] | Potency [17] | Potency [18] | Potency [19] | Potency [20]

CC(Oc1c(Cl)cccc1Cl)C1=NCCN1 (stereo not given)
inactive: Potency [1] | Potency [2] | outcome [3] | max response [4] -8.42% | Potency [5] | Potency [6] | Potency [7] | Potency [8] | Potency [9] | outcome [10] | Potency [11] | Potency [12] | Potency [13] | Potency [14] | outcome [15] | Potency [16] | Potency [17] | Potency [18] | Potency [19] | Potency [20]

COC(=O)c1ccc(OC)cc1
inactive: Potency [1] | Potency [2] | outcome [3] | max response [4] 0.622% | Potency [5] | Potency [6] | Potency [7] | Potency [8] | Potency [9] | outcome [10] | Potency [11] | Potency [12] | Potency [13] | Potency [14] | outcome [15] | Potency [16] | Potency [17] | Potency [18] | Potency [20]

C=CCc1cc(OC)c(O)c(C(=O)NCCO)c1
inactive: Potency [1] | Potency [2] | outcome [3] | max response [4] 15.9% | Potency [5] | Potency [6] | Potency [7] | Potency [8] | Potency [9] | outcome [10] | Potency [11] | Potency [12] | Potency [13] | Potency [14] | outcome [15] | Potency [16] | Potency [17] | Potency [18] | Potency [19] | Potency [20]

O=C(O)[C@@H](O)[C@H](O)[C@H](O)[C@@H](O)C(=O)O
inactive: Potency [1] | Potency [2] | outcome [3] | max response [4] 0.215% | Potency [5] | Potency [6] | Potency [7] | Potency [8] | Potency [9] | outcome [10] | Potency [11] | Potency [12] | Potency [13] | Potency [14] | outcome [15] | Potency [16] | Potency [17] | Potency [20]

O=C1CCCCC1C1CCCCC1 (stereo not given)
inactive: Potency [1] | Potency [2] | outcome [3] | max response [4] 11.8% | Potency [5] | Potency [6] | Potency [7] | Potency [8] | Potency [9] | outcome [10] | Potency [11] | Potency [12] | Potency [13] | Potency [14] | outcome [15] | Potency [16] | Potency [17] | Potency [18] | Potency [20]

OCCN(CCO)c1ccccc1
inactive: Potency [1] | Potency [2] | outcome [3] | max response [4] 1.89% | Potency [5] | Potency [6] | Potency [7] | Potency [8] | Potency [9] | outcome [10] | Potency [11] | Potency [12] | Potency [13] | Potency [14] | outcome [15] | Potency [16] | Potency [17] | Potency [18] | Potency [19] | Potency [20]

Nc1ccc2ccccc2c1S(=O)(=O)O
inactive: Potency [1] | Potency [2] | outcome [3] | max response [4] -4.03% | Potency [5] | Potency [6] | Potency [7] | Potency [8] | Potency [9] | outcome [10] | Potency [11] | Potency [12] | Potency [13] | Potency [14] | outcome [15] | Potency [16] | Potency [17] | Potency [18] | Potency [19] | Potency [20]

COc1nc(C)nc(NC(=O)NS(=O)(=O)c2ccccc2OCCCl)n1
inactive: Potency [1] | Potency [2] | outcome [3] | max response [4] 6.36% | Potency [5] | Potency [6] | Potency [7] | Potency [8] | Potency [9] | outcome [10] | Potency [11] | Potency [12] | Potency [13] | Potency [14] | outcome [15] | Potency [16] | Potency [17] | Potency [20]

NC(=O)Cc1cccc(C(=O)c2ccccc2)c1N
inactive: Potency [1] | Potency [2] | outcome [3] | max response [4] -24.1% | Potency [5] | Potency [6] | Potency [7] | Potency [8] | Potency [9] | outcome [10] | Potency [11] | Potency [12] | Potency [13] | Potency [14] | outcome [15] | Potency [17] | Potency [19] | Potency [20]

CO[Si](C)(C)OC
inactive: Potency [1] | Potency [2] | outcome [3] | max response [4] -0.595% | Potency [5] | Potency [6] | Potency [7] | Potency [8] | Potency [9] | outcome [10] | Potency [11] | Potency [12] | Potency [14] | outcome [15] | Potency [16] | Potency [17] | Potency [18] | Potency [19] | Potency [20]

C=Cc1ccccc1
inactive: Potency [1] | Potency [2] | outcome [3] | max response [4] 10.3% | Potency [5] | Potency [6] | Potency [7] | Potency [8] | Potency [9] | outcome [10] | Potency [11] | Potency [12] | Potency [13] | Potency [14] | outcome [15] | Potency [16] | Potency [17] | Potency [18] | Potency [19] | Potency [20]

COc1ccccc1OCC(O)COC(N)=O (stereo not given)
inactive: Potency [1] | Potency [2] | outcome [3] | max response [4] 12.1% | Potency [5] | Potency [6] | Potency [7] | Potency [8] | Potency [9] | outcome [10] | Potency [11] | Potency [12] | Potency [14] | outcome [15] | Potency [16] | Potency [17] | Potency [18] | Potency [19] | Potency [20]
